Assay [1] in a line: A CellTox Green Cytotoxicity Assay to monitor cytotoxicity in HepG2 cells - 0 hour (AID 1224882). Also: nearly all actives have a fitted effect of over 35% in size. A digest of the protocol: (§1)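 First, HepG2 cells (600/well) mixed with reagent were plated; second, after 5 h at 37 C they received compounds via pintool; third, fluorescence was measured at 0 h through 40 h at 8 h intervals.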
A short description of assay [2]: A CellTox Green Cytotoxicity Assay to monitor cytotoxicity in HepG2 cells - 32 hour (AID 1224883). Also: nearly all actives have a fitted effect of over 50% in size. Also: potency is read from the fitted curve at half-maximal effect. In a few lines: as §1
A short description of assay [3]: A CellTox Green Cytotoxicity Assay to monitor cytotoxicity in HEK293 cells - 8 hour (AID 1224884). Also: nearly all actives have a fitted effect of over 35% in size. Also: potency is read from the fitted curve at half-maximal effect. A digest of the protocol: (§2)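 Dead-cell fluorescence measured kinetically: asymmetric cyanine dye, HEK293, 600 cells/well, 5 h settle, 23 nL cpd/DMSO, 37 C, reads 0–40 h every 8 h.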
Assay [4] is described as follows: qHTS RealTime-Glo MT Cell Viability Assay in HepG2 cells - 16 hour (AID 1224885). Also: nearly all actives have a fitted effect of over 50% in size. Also: potency is read from the fitted curve at half-maximal effect. In a few lines: (§3)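 Luminescence read-out: viable HepG2 cells reduce a prosubstrate to a NanoLuc substrate, giving a signal proportional to live cell number. Reads taken at 0, 8, 16, 24, 32 and 40 h of compound exposure at 37 C.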
For orientation: Quantitative high-throughput screening tests each substance at several concentrations.

Assay [5] is described as follows: qHTS RealTime-Glo MT Cell Viability Assay in HEK293 cells - 8 hour (AID 1224887). Also: nearly all actives have a fitted effect of over 50% in size. Also: potency is read from the fitted curve at half-maximal effect. In a few lines:
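600 HEK293 cells per well, dispensed already mixed with RealTime-Glo MT reagents. Compound dosing came 5 h later. The same wells were read for luminescence at 0, 8, 16, 24, 32 and 40 h of exposure at 37 C.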

Assay [6] is described as follows: A CellTox Green Cytotoxicity Assay to monitor cytotoxicity in HEK293 cells - 16 hour (AID 1224888). Also: nearly all actives have a fitted effect of over 35% in size. In a few lines: as §2
The nature of assay [7]: qHTS RealTime-Glo MT Cell Viability Assay in HepG2 cells - 0 hour (AID 1224889). Also: nearly all actives have a fitted effect of over 50% in size. A digest of the protocol:
as §3

The nature of assay [8]: A CellTox Green Cytotoxicity Assay to monitor cytotoxicity in HepG2 cells - 8 hour (AID 1224890). Also: nearly all actives have a fitted effect of over 45% in size. Also: potency is read from the fitted curve at half-maximal effect. A digest of the protocol: as §1
Assay [9] can be described thus: qHTS assay to identify small molecule antagonists of the estrogen receptor alpha (ER-alpha) signaling pathway using the BG1 cell line in the presence of 0.1 nM 17-beta-estradiol - cell viability counter screen (AID 1259241). Also: nearly all actives have a fitted effect of over 40% in size. A digest of the protocol: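 CellTiter-Fluor read (30 min, 37C) on ER-alpha/ERE-luc VM7Luc4E2 cells; 22 hr compound treatment; agonist 0.1 nM E2 final; same-well multiplex.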

Assay [10] is described as follows: qHTS RealTime-Glo MT Cell Viability Assay in HEK293 cells - 24 hour (AID 1224886). Also: nearly all actives have a fitted effect of over 50% in size. Also: potency is read from the fitted curve at half-maximal effect. In a few lines: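 Nonlytic real-time viability readout: viable cells convert prosubstrate to NanoLuc substrate, giving luminescence proportional to live cell number. HEK293, 600 cells/well, compound added after 5 h, continuous culture at 37 C.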

Inconclusive results are not listed. The source made the active and inactive calls. Calls follow the shape of the dose curve; as a rule, active = well fitted curve in the direction sought with a large enough effect in the repeat runs; inconclusive = weak or mixed curves; inactive = no such curve, though single readings can be large; an effect the other way counts as inactive or inconclusive.

`CCOc1nc(C(Cl)(Cl)Cl)ns1`: the molecule was classed as inactive in [1] and in [9]. Also, the Potency result in [2], in assay [3], in assay [4], in assay [5], in [6] and in assay [7] was “inactive” each time. Further, the Potency entry in assay [8] was “inactive”.

As for `CC1CCCCC1NC(=O)Nc1ccccc1` (stereo unspecified), the result in [1] and in [9] was inactive. Besides, the Potency result in assay [2], in assay [3], in [4], in assay [10], in assay [6] and in assay [7] was “inactive” each time. For the same molecule, in [8], the Potency result is “inactive”.

For `CC(=O)[C@H]1CC[C@H]2[C@@H]3CC[C@H]4C[C@H](O)CC[C@]4(C)[C@H]3C(=O)C[C@]12C`, the call in [1] and in assay [9] was inactive. Moreover, the Potency result in assay [2], in assay [3], in assay [4], in assay [10], in assay [5] and in assay [7] was “inactive” throughout. Further, the Potency entry in assay [8] is “inactive”.

As for `CCCCc1ccc(O)cc1`, the outcome in assay [1] and in assay [9] was inactive. Further, the Potency in assay [2] was 21.8 µM (active); in assay [10], 19.5 µM (active). Besides, the Potency entry in assay [3], in [4], in [7] and in assay [8] was “inactive” throughout.

With `CC1(C)C(=O)NC(=O)NC1=O`, the result in assay [1] and in [9] was inactive. Moreover, the Potency result in assay [2], in assay [4], in assay [10], in assay [5], in [7] and in assay [8] was “inactive” each time. The Potency in [3] is 49 µM (active).

As for `CCC(C)(C)c1cc(-n2nc3ccccc3n2)c(O)c(C(C)(C)CC)c1`, the call in [1] and in [9] was inactive. In addition, the Potency result in assay [2], in [3], in [4], in [7] and in [8] was “inactive” in each case. Moreover, in [10], the Potency is 24.9 µM (active).

Take `N#CCCC#N`: the call in assay [1] and in assay [9] was inactive. The Potency entry in assay [2], in assay [3], in assay [4], in assay [10], in assay [5] and in [7] was “inactive” throughout. In assay [8], the Potency entry is “inactive”.

Regarding `Nc1cc(Cl)ccc1O`, the result in assay [1] and in assay [9] was inactive. Further, the Potency entry in assay [2], in assay [3], in assay [4], in [10], in [7] and in assay [8] was “inactive” each time.

For the molecule `N#CC(O)c1ccccc1` (stereo unspecified), the molecule was classed as inactive in [1] and in assay [9]. Moreover, the Potency result in assay [2], in [3], in [4], in [5], in assay [6] and in assay [7] was “inactive” in each case. In assay [8], the Potency result is “inactive”.

In the case of `O=S(=O)(O)C(F)(F)C(F)(F)C(F)(F)C(F)(F)C(F)(F)C(F)(F)F`, the molecule was classed as inactive in assay [1] and in assay [9]. For the same molecule, the Potency entry in assay [2], in [3], in assay [4], in [10], in [5] and in assay [7] was “inactive” throughout. For the same molecule, the Potency entry in assay [8] was “inactive”.

On to `N#CC(CCc1ccc(Cl)cc1)(Cn1cncn1)c1ccccc1` (stereo unspecified), for which the result in assay [1] was inactive. Besides, the Potency in assay [2] was 21.9 µM (active); in assay [4] it was 27.5 µM (active); in [10], 17.4 µM (active); in assay [5], 21.9 µM (active); in assay [8], 34.7 µM (active). For the same molecule, the Potency result in assay [3] was “inactive”.

In the case of `CCOP(=S)(OCC)Oc1cc(-c2ccccc2)on1`, the molecule was called inactive in assay [1] and in assay [9]. Besides, the Potency result in [2], in assay [3], in assay [4], in assay [10], in assay [6] and in [7] was “inactive” throughout. For the same molecule, the Potency entry in assay [8] is “inactive”.

Take `CC(=O)Nc1cc([As](=O)(O)O)ccc1O`: the molecule was classed as inactive in [1] and in assay [9]. For the same molecule, the Potency entry in assay [2], in assay [3], in assay [4], in assay [10], in assay [5] and in assay [7] was “inactive” throughout. In addition, the Potency entry in assay [8] is “inactive”.

On to `CCN(CC)C(=O)[C@@H]1C=C2c3cccc4[nH]cc(c34)C[C@H]2N(C)C1`, for which the molecule was classed as inactive in assay [1]. For the same molecule, the Potency result in [2], in [3], in assay [4], in assay [5], in assay [6] and in [7] was “inactive” in each case. The Potency entry in [8] was “inactive”.

In the case of `C=C(C)CN(CC)c1c([N+](=O)[O-])cc(C(F)(F)F)cc1[N+](=O)[O-]`, the outcome in [1] and in [9] was inactive. For the same molecule, the Potency result in assay [2], in assay [3], in [4], in [10], in [7] and in [8] was “inactive” in each case.

For the molecule `ClC(Cl)(Cl)C(Cl)(Cl)Cl`, the call in assay [1] and in assay [9] was inactive. Also, the Potency entry in [2], in assay [3], in [4], in assay [10], in assay [5] and in [7] was “inactive” in each case. Further, the Potency entry in assay [8] is “inactive”.

As to `N#CCBr`, the result in assay [1] and in assay [9] was inactive. The Potency result in assay [2], in assay [3], in assay [4], in assay [5], in [6] and in assay [7] was “inactive” throughout. For the same molecule, the Potency entry in assay [8] is “inactive”.

For the molecule `COC(=O)c1ccccc1S(=O)(=O)NC(=O)Nc1nc(C)cc(C)n1`, the outcome in assay [1] and in assay [9] was inactive. Besides, the Potency entry in assay [2], in assay [3], in assay [4], in assay [10], in assay [5] and in assay [7] was “inactive” throughout. Also, the Potency result in [8] was “inactive”.

Turning to `O=[N+]([O-])c1cccc2c([N+](=O)[O-])cccc12`, in assay [1], the outcome was inactive. The Potency entry in assay [2], in assay [3], in [4], in assay [5] and in assay [6] was “inactive” each time.

(Values after PubChem BioAssay (Tox21).)
